Laboratory results reported in PubChem BioAssay (EPA / NIEHS).
“And” between values parts separate entries of the source, which are not always exact repeats. Equal entries are not always repeated. The source holds several records for some structures; these can differ, active in one and inactive in another. The source made the active and inactive calls. How the source made its calls: active means hit-call score of the fitted dose curve at least 0.9, where 1 is the maximum; inactive means score below 0.9.

assay: ATG_FoxO_CIS: Attagene CIS-FACTORIAL HepG2 Assay for human Forkhead box O (FoxO) (AID 2282943); conditions: HepG2 Attagene cis-reporter, FoxO element, mRNA; actives raise or lower the signal
Method: ATG_CIS is a cell-based, multiplexed-readout assay that uses HepG2, a human liver cell line, with measurements taken at 24 hours after chemical dosing in a 24-well plate.ATG_FoxO_CIS is one of 52 assay component(s) measured or calculated from the ATG_CIS assay. It is designed to make measurements of mRNA induction, a form of inducible reporter, as detected with fluorescence intensity signals by Reverse transcription polymerase chain reaction (RT-PCR) and Capillary electrophoresis technology.Data from the assay component ATG_FoxO_CIS was analyzed into 1 assay endpoint. This assay endpoint, ATG_FoxO_CIS, was analyzed with bidirectional fitting relative to DMSO as the negative control and baseline of activity. Using a type of inducible reporter, measures of mRNA for gain or loss-of-signal activity can be used to understand the reporter gene at the transcription factor-level as they relate to the gene FOXO1 and FOXO3. Furthermore, this assay endpoint can be referred to as a primary readout, because this assay has produced multiple assay endpoints where this one serves a reporter gene function. To generalize the intended target to other relatable targets, this assay endpoint is annotated to the dna binding intended target family, where the subfamily is forkhead box protein.
Human liver HepG2 cells are transiently transfected with multiple reporter transcription units (MRTUs) in 6-well plates using FuGene 6 reagent (Roche; 3 ml FuGene/1 mg DNA). The MRTU constructs are regulated by a cis-regulating element (promoter). […] A major difference between the CIS and TRANS system is that in CIS activities of endogenous TFs are measured, whereas the TRANS assay evaluates changes in activities of exogenous, chimeric NR-Gal4 proteins. […] At the end of 24 hour incubation, total RNA was isolated using TriZol reagent (Invitrogen). The isolated RNA is then reverse-transcribed using oligo(dT) primer and Mo-MLV reverse transcriptase (Invitrogen) with DNAse I (Ambion) treatment for 30 min. The one-tenth of the produced cDNA was amplified by PCR using Taq DNA polymerase (Invitrogen) and two reporter sequence-specific primers. The PCR products were fluorescently labeled by primer extension with 6-arboxyfluorescein (6-FAM) 5'-labeled reporter sequence-specific primer (2 min at 95 C, 20 s at 68 C and 10 min at 72 C) and these products were digested with 5U of HpaI (New England Biolabs) for 2h at 37 C. The fragments were purified using Qiaquick PCR columns (Qiagen), analyzed on an ABI 3130xL genetic analyzer (Applied Biosystems) with peak positions identified by using a set of X-rhodamine (ROX)-labeled MapMarker1000 molecular weight standards (BioVentures). The raw capillary electrophoresis data was processed using Attagraph software (Attagene).

SMILES | outcome | AC50
O=NO | inactive | –
C/C=C/c1ccc(OC)cc1 | inactive | –
CC(=O)O[C@]1(C(C)=O)CC[C@H]2[C@@H]3C=C(Cl)C4=CC(=O)[C@@H]5C[C@@H]5[C@]4(C)[C@H]3CC[C@@]21C | inactive | 150 µM (active) and 158 µM (active) and 48.6 µM (active)
CC(=O)O | inactive | –
O=[Si]=O | inactive | –
OCC(CO)n1cnc(-c2ccc(F)cc2)c1-c1ccnc(Oc2ccccc2)n1 | inactive | –
C#CC(O)C(CC)CCCC (stereo not given) | inactive | –
CC(=O)S[C@H](C(=O)N[C@H]1Cc2ccccc2[C@H]2CCC[C@@H](C(=O)O)N2C1=O)C(C)C | inactive | –
N[C@@H](Cc1c[nH]c2ccccc12)C(=O)O | inactive | –
CC(C)c1cccc(C(C)C)c1NC(=O)NS(=O)(=O)c1cc(C(C)(C)O)co1 | inactive | –
CS(=O)(=O)c1ccc([C@@H](C[C@H]2CCC(=O)C2)C(=O)Nc2cnccn2)cc1Cl | inactive | –
CC(N)=O | inactive | –
CC1(C)C(=O)NC(=O)N1CO | inactive | –
O=C1c2c(O)cccc2Cc2cccc(O)c21 | inactive | –
Cc1ccc(C(C)(C)C)c(O)c1 | inactive | –
CCOCCOCCO | inactive | –
NC=O | inactive | –
CC1=C(C)S(=O)(=O)CCS1(=O)=O | inactive | –
O=C(O)c1cccnc1 | inactive | –
Oc1ccccc1O | inactive | –

SMILES | outcome | AC50
Cc1occc(=O)c1O | inactive | –
CC(=O)CC(c1ccccc1)c1c(O)c2ccccc2oc1=O (stereo not given) | inactive | –
COc1ccc(OC(F)(F)F)cc1CN[C@H]1CCCN[C@H]1c1ccccc1 | inactive | –
CC(C)OC(=O)C(C)(C)Oc1ccc(C(=O)c2ccc(Cl)cc2)cc1 | inactive | –
Cn1cnc2c1c(=O)[nH]c(=O)n2C | inactive | –
O=C1O[C@H]([C@H](O)CO)C(O)=C1O | inactive | –
c1ccc2occc2c1 | inactive | –
NC1CCCCC1 | inactive | –
CC(=O)OCC(COC(C)=O)OC(C)=O | inactive | –
CO[C@@H]1COCC[C@@H]1N[C@@H]1CC[C@@](C(=O)N2CCc3ncc(C(F)(F)F)cc3C2)(C(C)C)C1 | inactive | –
CCCCCCC(C=O)=Cc1ccccc1 | inactive | –
CN(C)C(=O)NC1(c2ccccc2)CCN(CC[C@@]2(c3ccc(F)c(F)c3)CN(C(=O)c3ccccc3)CCO2)CC1 | inactive | –
CN(C)CCCN(C)CCCN(C)C | inactive | –
CSc1ccc(Oc2ccc(S(N)(=O)=O)cc2CN(C)C)cc1C | inactive | –
C=CCCCCCCCCCCCC | inactive | –
Cc1cc(Cc2ccc(N)c(C)c2)ccc1N | inactive | –
CCC(C)N(C)C(=O)c1cc2ccccc2c(-c2ccccc2Cl)n1 (stereo not given) | inactive | –
CCc1cc(C2=C(C(=O)O)N(c3ccccc3C(F)(F)F)S(=O)(=O)c3ccccc32)cc2c1OCO2 | inactive | –
O=C(Oc1ccccc1)c1cccc(C(=O)Oc2ccccc2)c1 | inactive | –
